The record followed here is the supplement of paper PMC10981050.

Structures can show the parent of a compound that is named as a salt.

For orientation: cell viability means a read-out of living cells in per cent, often relative to untreated cells.

The test deals with MOLM14. Briefly: cell viability relative to vehicle control; higher = less cytotoxic. The conditions noted are these: 10 µM; SRSF2 genotype: SRSF2 wt/wt. The method, boiled down: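 CRISPR-edited mutant clones and isogenic wild-type clones from four leukaemia lines were screened against Selleck bioactive, kinase and epigenetic probe libraries, with identity-inconsistent compounds excluded. Each compound was acoustically dispensed at a single 10 µM dose into 384-well plates holding 2000 cells in 50 µL medium per well. After 48 h the supernatant was removed and CellTiter-Glo luminescence was read. Viability was expressed as percent of the on-plate vehicle control and analysed in Genedata Screener.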
`CCCCCCCCCCCCc1ccc(S(=O)(=O)Nc2nncs2)cc1`: the cell viability stood at 106%. As for `C#C[C@]1(O)CC[C@H]2[C@@H]3CCc4cc(O)ccc4[C@H]3CC[C@@]21C` [Ethinyl Estradiol], the figure is 98.8%; as for `C[C@]12CCC(=O)C=C1[C@@H]1C[C@@H]1[C@H]1[C@@H]3[C@@H]4C[C@@H]4[C@@]4(CCC(=O)O4)[C@@]3(C)CC[C@@H]12` [Drospirenone], 89.2%.

Regarding `CS(=O)(=O)CCNCc1ccc(-c2ccc3ncnc(Nc4ccc(OCc5cccc(F)c5)c(Cl)c4)c3c2)o1` [Lapatinib], the cell viability worked out at 75.6%.

Take `C[C@H](CC[C@@]1(O)O[C@H]2C[C@H]3[C@@H]4CC=C5C[C@@H](O[C@@H]6O[C@H](CO)[C@@H](O[C@@H]7O[C@@H](C)[C@H](O)[C@@H](O)[C@H]7O)[C@H](O)[C@H]6O[C@@H]6O[C@@H](C)[C@H](O)[C@@H](O)[C@H]6O)CC[C@]5(C)[C@H]4CC[C@]3(C)[C@H]2[C@@H]1C)CO[C@@H]1O[C@H](CO)[C@@H](O)[C@H](O)[C@H]1O` [Protodioscin]: the cell viability turned out to be 0.55%.

Turning to `CC(=NNC(=S)N1CCC1)c1ccccn1`, the cell viability was 0.64%. As for `CN(CC(=O)N(Cc1ccc(C2CCCCC2)cc1)c1ccc(C(=O)O)c(O)c1)S(=O)(=O)c1c(F)c(F)c(F)c(F)c1F`, the figure is 0.38%. Take `CNS(=O)(=O)Nc1nccc(Cc2c(C)c3ccc(Oc4ncccn4)cc3oc2=O)c1F`: the cell viability worked out at 30.6%. `CC(C)n1c([C@H](C)Nc2ncnc(N)c2C#N)cc2cccc(-c3ccc(=O)n(C)c3)c2c1=O`: the cell viability was 22.6%. The result for `CCCN(CCC)C(=O)C1=Cc2ccc(-c3ccc(C(=O)N4CCCC4)cc3)cc2N=C(N)C1` [Motolimod (VTX-2337)] reads 31%; that for `O=C(O)[C@H]1O[C@@H](Oc2cc3oc(-c4ccc(O)cc4)cc(=O)c3c(O)c2O)[C@H](O)[C@@H](O)[C@@H]1O` [Scutellarin], 105%; that for `CS(=O)(=O)c1ccc(-c2nnc(/C=C/c3nnc(-c4ccc(C#N)cc4)o3)n2-c2ccccc2Cl)nc1`, 103%. As for `CC(C)=CCCC(C)=CCCC(C)=CCCC(C)=CCC1=C(C)C(=O)c2ccccc2C1=O` [Vitamin K2], the cell viability was 101%. The result for `OCC(CO)N[C@H]1C[C@](O)(CO)[C@@H](O)[C@H](O)[C@H]1O` [Voglibose] reads 97.5%; that for `C[C@]12CC[C@@H]3c4ccc(OC(=O)c5ccccc5)cc4CC[C@H]3[C@@H]1CC[C@@H]2O` [Estradiol Benzoate], 76.1%. As for `CC(C)(Sc1ccncc1-c1ccc(C#N)c2ccccc12)C(=O)O` [Verinurad (RDEA3170)], the figure is 102%; as for `N#Cc1c(Oc2ccc(F)c(NC(=O)Cc3cccc(C(F)(F)F)c3)c2)ccc2nc(NC(=O)C3CC3)sc12`, 25.9%; as for `O=C(CSc1nc2c(c(=O)n1-c1ccccc1)SCC2)Nc1ccc(-c2ccccc2)cn1`, 96.8%.

On to `C=C(C)C1CC=C(C)CC1` (single isomer, unassigned; (+)) [(+)-Dipentene], for which the cell viability is 108%. Consider `NC(=O)Nc1cc(-c2cccc(F)c2)sc1C(=O)N[C@H]1CCCNC1`, for which the cell viability was found to be 0.84%. The result for `Cc1[nH]c(=O)c(C#N)cc1-c1ccncc1` [Milrinone (Primacor)] reads 99.1%; that for `NCCCC[C@@H]1NC(=O)[C@@H](Cc2ccc(O)cc2)NC(=O)[C@H](CC(=O)O)NC(=O)CNC(=O)[C@H](CCCN=C(N)N)NC1=O` [Cyclo(RGDyK)], 90.9%; that for `CCN(Cc1ccncc1)C(=O)C(CO)c1ccccc1` (stereo unspecified) [Tropicamide], 106%. For `O=c1c2cc(O)c(O)cc2oc2cc(O)c([C@@H]3O[C@H](CO)[C@@H](O)[C@H](O)[C@H]3O)c(O)c12` [Mangiferin], the cell viability came out at 104%. As for `C=CC[S+]([O-])C[C@H](N)C(=O)O` (stereo partly specified) [Alliin], the figure is 107%.

Take `CCN1CCN(Cc2ccc(C(=O)Nc3ccc(C)c(Oc4ccc5c(c4)CC(=O)N5)c3)cc2C(F)(F)F)CC1`: the cell viability was found to be 45%. In the case of `Cc1cc(C)c(-c2csc(NC(=O)c3ccccc3)n2)c(C)c1`, the cell viability was determined as 40.5%. As for `COc1ccccc1OCC(O)CN1CCN(CC(=O)Nc2c(C)cccc2C)CC1` (stereo unspecified) [Ranolazine dihydrochloride], the figure is 100%. In the case of `COc1cc2c(=O)c(-c3ccc(O)cc3)coc2cc1O[C@@H]1O[C@H](CO)[C@@H](O)[C@H](O)[C@H]1O` [Glycitin], the cell viability stood at 103%.

Regarding `C#C[C@]1(O)CC[C@H]2[C@@H]3CCc4cc(OC5CCCC5)ccc4[C@H]3CC[C@@]21C` [Quinestrol], the cell viability came out at 79.2%. On to `CC(C)(Cc1ccc2ccccc2c1)NC[C@@H](O)COc1cccc(Cl)c1C#N`, for which the cell viability is 2.3%.
